{
  "source": "PubChem BioAssay AID1578",
  "about": "(Sanford-Burnham Center for Chemical Genomics, 2009)",
  "note": "Several values for one entry are separate records, joined by “and”; a condition that tells them apart may be missing. Identical values can stand only once. Among all 290,000 compounds or so, about 3,000 (1%) were called active. This is one part of a sample in which actives are shown more often than they occur. Values without a mark were called inactive. Rule as the data show it: active = inhibition mostly above about 36% (no sharp cut-off); inactive = mostly below about 34%.",
  "data": [
    {"test": "inhibition of NOD1-driven NF-kB reporter – cell-based, luminescence, uHTS, primary screen (AID 1578);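 also: HEK-293T reporter cells stimulated with the NOD1 agonist gamma-tri-DAP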", "settings": "NOD1-driven NF-kB luciferase reporter cells, at 4 µM, active compounds read high", "values": [
      {"smiles": "COc1ccccc1N(C)S(=O)(=O)c1ccc(Cl)c(C(=O)NCCCN2CCOCC2)c1", "inhibition": "-22.8%"},
      {"smiles": "COc1cc(/C=C2\\C(=O)NN(c3ccccc3)C2=O)cc([N+](=O)[O-])c1O", "inhibition": "-38.3%"},
      {"smiles": "COCCNC(=O)/C(C#N)=C/c1nc(N(C)C)n(-c2ccc(F)cc2)c1Cl", "inhibition": "-7.8%"},
      {"smiles": "Fc1ccccc1C1c2[nH]c3ccccc3c2CCN1CCCn1cccn1", "note": "(configuration not stated)", "inhibition": "43.5%"},
      {"smiles": "CCCNC(=S)NC1CC2CCC(C1)N2Cc1ccccc1", "note": "(configuration not stated)", "inhibition": "0.5%"},
      {"smiles": "CC(C)c1ccc2c(c1)C1Cc3ccccc3C1N2", "note": "(configuration not stated)", "inhibition": "-15.3%"},
      {"smiles": "Cc1oc2c(c(C)cc3oc(=O)c(CC(=O)N[C@@H](CC(C)C)C(=O)O)c(C)c32)c1C", "inhibition": "-2.2%"},
      {"smiles": "O=C1C(=O)N(CCCN2CCOCC2)C(c2ccc([N+](=O)[O-])cc2)/C1=C(/O)c1ccc2c(c1)OCO2", "note": "(configuration not stated)", "inhibition": "-24.9%"},
      {"smiles": "CC(C)Cn1c(N)c(C(=O)COC(=O)C2CCCCC2)c(=O)n(C)c1=O", "inhibition": "0.4%"},
      {"smiles": "Cc1cc(C)nc(NC(=O)/C=C/c2ccc(Cl)cc2Cl)c1", "inhibition": "-58%"},
      {"smiles": "Cc1ccccc1CN1CCC(Oc2ccc(C(=O)NCc3ccccn3)cc2)CC1", "inhibition": "17%"},
      {"smiles": "COc1cccc2c1Oc1ncccc1N(C(=O)CCC(=O)NCc1ccccc1)C2", "inhibition": "-19.2%"},
      {"smiles": "c1csc(-c2nc(N3CCOCC3)c3ccccc3n2)c1", "inhibition": "-9.5%"},
      {"smiles": "COc1cc(-c2nnc3sc(C4CCCCC4)nn23)cc(OC)c1OC", "inhibition": "-20.6%"},
      {"smiles": "CCCCCC1CC(=O)N(Cc2ccc(Cl)cc2)C(=O)N1", "note": "(configuration not stated)", "inhibition": "7.7%"},
      {"smiles": "CC(/C=C\\c1cccnc1)=C/C(=O)O", "inhibition": "-5.6% and -22.2%"},
      {"smiles": "COc1ccc(/C=N\\n2nnc3ccccc32)cc1", "inhibition": "42% (active)"},
      {"smiles": "C=CCN1C(=O)S/C(=C/c2ccc(Sc3nc4ccccc4[nH]3)o2)C1=O", "inhibition": "71.4% (active)"},
      {"smiles": "CC(NC(=O)NC(=O)c1ccc(Cl)cc1Cl)C1CC1", "note": "(configuration not stated)", "inhibition": "-53%"},
      {"smiles": "Cc1ccc(-n2c([S-])c(C(=O)NC(C)c3ccccc3)[n+]3ccccc23)cc1", "note": "(configuration not stated)", "inhibition": "-40.2%"},
      {"smiles": "S=C(Nc1ccc(Nc2ccccc2)cc1)Nc1ccccn1", "inhibition": "74.1% (active)"},
      {"smiles": "CCOc1ccccc1Nc1ncnc2ccc(Br)cc12", "inhibition": "-11.1%"},
      {"smiles": "CNC(=O)c1c(NC(=O)c2cccc(C)c2)sc2c1CCC2", "inhibition": "109% (active)"},
      {"smiles": "OCCC1CN(Cc2cccc(-c3ccco3)c2)CCN1Cc1ccsc1", "note": "(configuration not stated)", "inhibition": "-17.2%"},
      {"smiles": "CCOc1ccc(CCNC(=O)C2CCC(=O)N2C2CCCCC2)cc1OCC", "note": "(configuration not stated)", "inhibition": "6%"},
      {"smiles": "Cc1ccc(-c2nn(C)c(=O)c3ccccc23)cc1CNC(=O)Cn1nc(-c2ccccc2)c2ccccc2c1=O", "inhibition": "12.8%"},
      {"smiles": "CC(=O)c1cccc(OCC(O)CNCC2COc3ccccc3O2)c1", "note": "(configuration not stated)", "inhibition": "37.9% (active)"},
      {"smiles": "COc1ccc(OCC(=O)NNC(=S)NC(=O)c2ccc(Br)o2)cc1", "inhibition": "-38.4%"},
      {"smiles": "COc1ccc2nc(NC(=O)c3cccs3)sc2c1", "inhibition": "-15.7%"},
      {"smiles": "CNC(=S)Nc1cccc2[nH]ncc12", "inhibition": "-6.5%"},
      {"smiles": "CCOC(=O)c1c(C)[nH]c(C(=O)OC/C(O)=C(\\C#N)c2nc3ccccc3[nH]2)c1C", "inhibition": "-26.6%"},
      {"smiles": "CCOC(=O)N1CCN(C/C(C)=C/c2ccccc2)CC1", "inhibition": "-12%"},
      {"smiles": "Cc1cc(NC(=O)CSc2nc3ccccc3c(=O)n2Cc2ccccc2)no1", "inhibition": "5%"},
      {"smiles": "Cc1ccc(S(=O)(=O)NCCC(=O)O)cc1", "inhibition": "-3.1%"},
      {"smiles": "CC(C)CC(=O)NC(NC(=S)Nc1sc2c(c1C#N)CCCC2)C(Cl)(Cl)Cl", "note": "(configuration not stated)", "inhibition": "64.5% (active)"},
      {"smiles": "CCCCN(C)C(=O)Cn1nc(-c2ccc(Cl)cc2)ccc1=O", "inhibition": "-9.3%"},
      {"smiles": "Oc1c(Br)cc(Br)c(/C=N/n2c(-c3ccccc3)n[nH]c2=S)c1Br", "inhibition": "63.3% (active)"},
      {"smiles": "CCCCc1c(O)nc(SCC(=O)c2ccccc2)n(-c2ccccc2)c1=O", "inhibition": "-1.5%"},
      {"smiles": "CC(C)(C)c1cc(NC(=O)Nc2ccc(Br)cc2Cl)no1", "inhibition": "-19.7%"},
      {"smiles": "CC(NC(=O)CCCc1c[nH]c2ccccc12)c1ccc(F)cc1", "note": "(configuration not stated)", "inhibition": "51.3% (active)"},
      {"smiles": "CCOC(=O)c1ccccc1NC(=O)c1cn(-c2ccc(C)c(C)c2)c(=O)c2ccccc12", "inhibition": "48%"},
      {"smiles": "O=C(NCC1CCCO1)c1cc2ccccc2nc1Cl", "note": "(configuration not stated)", "inhibition": "-20.2%"},
      {"smiles": "Clc1ccc(-c2nnc(C3CCCCC3)o2)cc1", "inhibition": "70.8% (active)"},
      {"smiles": "CCOc1ccc(NC(=O)CN(C)c2nnnn2-c2ccccc2)cc1OCC", "inhibition": "39%"},
      {"smiles": "Cc1c(-c2ccccc2)sc2nc[nH]c(=S)c12", "inhibition": "-35.9%"},
      {"smiles": "COCCN(C(=O)CCC(=O)Nc1cc(C)on1)C(C(=O)NC1CCCC1)c1ccccc1C", "note": "(configuration not stated)", "inhibition": "-13.7%"},
      {"smiles": "Cn1ncc(N2CCN(C(=O)c3ccc(Cl)cc3)CC2)c(Cl)c1=O", "inhibition": "-21.9%"},
      {"smiles": "CC1CCc2nc(NC(=O)C3CC3)sc2C1", "note": "(configuration not stated)", "inhibition": "-43.5%"},
      {"smiles": "N#C/C(=C\\C=C\\c1ccccc1)C(=O)NCc1ccco1", "inhibition": "19.2%"},
      {"smiles": "Cc1ccc2c(c1)cc(CN(Cc1cccnc1)C(=O)c1ccccc1)c1nnnn12", "inhibition": "-33.2%"},
      {"smiles": "CCc1cccc(NC(=O)c2sc3nc4n(c(=O)c3c2C)CCC4)c1", "inhibition": "-29.9%"},
      {"smiles": "COc1ccc(C(=O)C(CN2CCOCC2)c2ccccc2)cc1", "note": "(configuration not stated)", "inhibition": "38%"},
      {"smiles": "CCC/S(C)=N/S(=O)(=O)c1ccc(C)cc1", "note": "(configuration not stated)", "inhibition": "-6.2%"},
      {"smiles": "CC(=O)NC(Cc1ccc(C)cc1)C(=O)NC1CCN(C(=O)c2ccc([N+](=O)[O-])cc2)CC1", "note": "(configuration not stated)", "inhibition": "-4.9%"},
      {"smiles": "CCCCCc1cc(=O)oc2c(C(CCN3CCCCC3)c3ccc4c(c3)OCO4)c(OC)cc(OC)c12", "note": "(configuration not stated)", "inhibition": "2.9%"},
      {"smiles": "O=C(O)/C=C/C(=O)Nc1ccc(S(=O)(=O)Nc2nccs2)cc1", "inhibition": "-6.1%"},
      {"smiles": "Cc1csc2ncnc(NCCc3ccccn3)c12", "inhibition": "37%"},
      {"smiles": "O=C(c1ccc([N+](=O)[O-])cc1)N1CCSC1c1ccccc1", "note": "(configuration not stated)", "inhibition": "-13.8%"},
      {"smiles": "COc1ccc(-c2cc3nc(C)cc(-c4ccc(OC)cc4)n3n2)cc1", "inhibition": "66.8% (active)"},
      {"smiles": "CC(=O)N/C(=C/c1ccccc1)C(=O)N1CCCCC1", "inhibition": "-19.2%"},
      {"smiles": "Fc1ccc(COc2ccc(-c3nnco3)cc2)cc1", "inhibition": "-10.4%"},
      {"smiles": "CN(C)Cc1c(O)ccc2c(-c3ccccc3)cc(=O)oc12", "inhibition": "-22%"}
    ]}
  ]
}
